Screening data from PubChem.
The list is not random: actives were taken first. Their share in the collection is about 3.7%.
Bead autofluor = flagged as autofluorescent in microsphere protease counterscreen. compound autofluorescence counterscreen, microsphere flow cytometry; hits give high values. fluorescence intensity (no concentration beside the values). actives 3.1% (n = 360,000). AID 624483; in the data active means fluorescence intensity above about 16000; inconclusive means no clear call, values can overlap the other calls
Anthrax LF prot = Bacillus anthracis LF protease inhibitors, primary screen, biochemical, multiplex microsphere, MLPCN library | multiplex microsphere protease cleavage assay | inhibition, % at 10 µM | actives 0.12% (n = 360,000) | AID 588501, 2011; further: plate controls were buffer without enzyme for full effect and enzyme alone for no effect
BoNT-F LC inh = BoNT/F light chain protease inhibitors, primary screen, biochemical, flow cytometry, MLPCN library; actives 0.22% (n = 360,000); inhibition, % at 10 µM; Multiplex microsphere protease cleavage assay; in the data active means inhibition above about 35%, passing the limit was not always enough; inconclusive means no clear call, values can overlap the other calls; further: plate controls were buffer without enzyme for full effect and enzyme alone for no effect
MazF activator = activators of E. coli MazEF toxin-antitoxin RNase, primary screen, biochemical, fluorescence, uHTS; FAM/BHQ RNA-DNA oligo cleavage fluorescence, 5 h; actives 0.32% (n = 350,000); activation, % at 20 µM; AID 504720, 2011; Endoribonuclease toxin MazF (Escherichia coli (strain K12)), P0AE70; in the data active means activation above about 50%
BoNT-A LC inh2 = BoNT/A light chain protease inhibitors, primary screen, biochemical, flow cytometry, MLPCN library. multiplex microsphere protease substrate cleavage. Botulinum neurotoxin type A light chain protease (Clostridium botulinum A str. ATCC 3502). actives 0.17% (n = 360,000). inhibition, % at 10 µM; further: plate controls were buffer without enzyme for full effect and enzyme alone for no effect
Starred values were filed as active, the others as inactive; ? = inconclusive; . = not tested or not shown. Unless noted, no stated cut-off is given here; in the data, active means inhibition above about 30%; inconclusive means no clear call, values can overlap the other calls; inactive means below that.

SMILES	Bead autofluor	Anthrax LF prot	BoNT-F LC inh	MazF activator	BoNT-A LC inh2
Cc1cc2nc3ccc(=[N+](C)C)cc-3sc2cc1N	3584	20.0	-9.6	-12.1	61.4*
O=C(O)C1CCCCC1C(=O)Nc1cccc2ccccc12 (centres undefined)	20285*	-5.8	6.0	-1.9	5.5
COc1ccc(C2SCC(=O)Nc3c2c(=O)[nH]n3C2CCCCCC2)cc1 (centres undefined)	5946	-6.1	-6.4	-5.0	-0.1
Cc1cc(C)c(NC(=O)CNC(=O)Cc2ccc(S(=O)(=O)N3CCOCC3)s2)c(C)c1	?	-0.9	-8.7	-3.4	-4.1
CCc1nc(SCc2nc3ccccc3[nH]2)c2oc3ccccc3c2n1	17511*	-7.9	5.3	2.1	5.3
CC1=C(C(=O)OC(C)C)C(c2cccs2)N2C(=O)CCSC2=N1 (centres undefined)	25343*	-1.9	-7.7	3.4	-4.6
COc1ccccc1N1CCN(C(=O)N2CCOCC2)CC1	23262*	-0.6	-2.5	-1.0	-2.0
CC1CCCC(NC(=O)COC(=O)c2cccs2)C1C (centres undefined)	6434	-3.8	-10.9	2.8	-4.1
COc1ccc(NC(=O)CN(C)S(=O)(=O)c2ccccc2)cc1	20336*	-3.6	0.5	14.1	0.2
COC(=O)c1ccc(Cl)c(NC(C)=O)c1	21958*	0.7	-4.6	5.0	?
CC(C)(C)C(=O)Nc1ccccc1C(=O)Nc1cc(Cl)ccc1Cl	23417*	-1.3	-1.4	-4.9	-1.0
COc1ccc(-c2noc(CCCC(=O)Nc3ccc(C(N)=O)cc3)n2)cc1	22075*	0.3	-4.7	-1.5	-5.2
Cc1ccc(OCC(O)Cn2c(=N)n(Cc3ccccc3)c3ccccc32)cc1 (centres undefined)	22794*	-2.9	-2.9	23.8	-1.1
O=C(Oc1ccc(-c2cnc3ccccc3n2)cc1)c1ccco1	20475*	0.9	-3.6	-8.3	-2.2
CC(=O)c1c(C(C)=O)c(C)n(NC(=O)c2ccccc2O)c1C	20975*	2.4	4.2	1.4	?
CCOC(=O)Cc1csc(NC(=O)CSc2nnc(-c3ccc(NS(=O)(=O)CC)cc3)o2)n1	21681*	2.7	2.6	-3.7	2.1
COC(=O)Nc1sc2c(c1C(=O)NCc1ccco1)CCCC2	17349*	-14.7	4.1	0.4	5.2
O=C(NC1(C(F)(F)F)NC(=O)N(c2ccc(F)c(Cl)c2)C1=O)c1ccncc1 (centres undefined)	23968*	-4.2	-1.5	0.4	-3.0
CC1(Cc2ccccc2Cl)C(=O)Nc2c(Cl)ccc(Cl)c21 (centres undefined)	3737	-3.9	-4.2	.	-0.3
CCc1ccc(NC(=O)N(C2CCCCC2)C(C)c2cccnc2)cc1 (centres undefined)	20168*	-0.3	-1.9	4.9	-1.8
O=C1c2cnc3nc(SCc4ccccc4)nn3c2CC2c3ccccc3CCN12 (centres undefined)	22144*	2.5	9.4	0.8	2.7
COc1ccc(Sc2nc(-c3ccccn3)ncc2OC)cc1	4049	2.3	2.1	14.0	-2.1
CC(C)c1ccc(-c2noc(C3CCCN(C(=O)c4ccc(F)cc4F)C3)n2)cc1 (centres undefined)	22538*	-9.4	-5.2	-4.6	-0.5
COC(=O)CCCn1cc(CN2CC(N(C)C)CS2(=O)=O)nn1 (centres undefined)	5140	3.3	2.5	.	0.3
O=C(COc1ccccc1CNCc1ccccc1)Nc1ccccc1	24425*	-5.8	-12.5	7.6	?
SMILES	Bead autofluor	Anthrax LF prot	BoNT-F LC inh	MazF activator	BoNT-A LC inh2
CC(C)(C)c1cc(C(=O)Nc2cccc3ccccc23)ccn1	6897	8.6	-8.2	-5.4	-0.9
Cc1ccsc1C1C2=C(CCCC2=O)Nc2ncnn21 (centres undefined)	22735*	1.5	-2.6	-0.3	-0.5
Cc1ccc(C(=O)O/N=C2\CC3CCC2(C)C3(C)C)cc1 (centres undefined)	21254*	-3.0	1.3	-1.1	?
COc1ccc(Cl)cc1-c1cc(C(=O)NCc2ccccc2)[nH]n1	3769	-9.4	-2.7	.	-0.3
Cc1c(NC(=O)c2cccc(NC(=O)Cc3c(F)cccc3Cl)c2)c(=O)n(-c2ccccc2)n1C	2960	-3.2	-2.0	2.1	-0.3
COC(=O)c1sc2ccccc2c1C(=O)OC	22728*	3.6	3.5	-7.0	?
COc1cc(NC(=O)c2ccc(-c3ccc(F)c(F)c3)c3ccoc23)cc(OC)c1OC	3328	0.7	-3.0	.	0.6
Cc1ccc(OCC(=O)N2CCN(C(=O)c3ccco3)CC2)cc1	3896	-3.9	-5.6	4.0	-0.8
C=C(C)CSC1=C(C#N)C(c2ccccc2Cl)CC(=O)N1 (centres undefined)	23035*	2.5	1.1	-2.8	0.4
O=C(NC1CCCCC1)C(c1ccccc1)N(C(=O)c1csnn1)C1CCCC1 (centres undefined)	3514	9.6	9.1	3.1	3.1
CC1=C(C(=O)OC(C)C)C(c2cccc(F)c2)n2ncnc2N1 (centres undefined)	6449	4.1	-2.8	12.0	-0.9
CC(C)(C)c1ccc(CC(=O)N2CCC2(C)C(=O)NS(=O)(=O)c2ccccc2)cc1 (centres undefined)	4043	-0.5	14.0	.	1.0
CN(C)CCCn1c(=S)[nH]c2ccccc2c1=O	2011	-0.9	-4.4	-6.1	-0.5
Cc1cc(=O)n2c(C(=O)Nc3ccc(C(=O)OC(C)C)cc3)c(C(=O)Nc3ccccc3)sc2n1	4359	-4.3	-3.7	6.2	-0.7
COC(=O)CCCn1cc(CN(C)C2CN(Cc3cn(CCCC(=O)OC)nn3)S(=O)(=O)C2)nn1 (centres undefined)	5461	9.6	4.9	.	0.0
Cc1ccc(NC(=O)CSc2nnc(COc3ccccc3F)n2N)cc1S(=O)(=O)N1CCOCC1	8560	9.2	2.1	-7.3	2.8
O=C(NCc1ccco1)c1ccccc1	.	.	.	-0.3	.
COC(=O)c1ccccc1NC(=S)NC(=O)COc1ccccc1	2629	0.1	5.2	2.1	0.2
CCOC(=O)c1c(C)nc2c(c1-c1cc(OC)ccc1OC)C(=O)c1ccccc1-2	9214	5.8	-0.6	-0.8	1.2
Cc1ccc(C)c(N2CCN(C(=O)CCCn3c(=S)[nH]c4cc5c(cc4c3=O)OCO5)CC2)c1	17273*	0.3	-8.5	-10.4	-2.8
CCn1c(SCC(=O)Nc2nc(-c3ccccc3)cs2)nc2c1c(=O)n(C)c(=O)n2C	2093	-1.1	2.4	11.2	-0.9
O=C(O)CC(Cn1[nH]nnc1=S)c1ccccc1 (centres undefined)	22296*	0.7	0.0	-1.4	?
O=C1c2ccccc2C(c2nnnn2-c2ccc3c(c2)OCCO3)N1CCc1c[nH]c2ccccc12 (centres undefined)	5759	11.3	0.1	.	0.2
CCOC(=O)C1(C)CCCN1C(=O)c1ccc(Cl)nc1 (centres undefined)	3811	2.6	1.3	.	-0.2
Cc1cc(C(=O)OCC(=O)NC(C)(C)C)c2ccccc2n1	16530*	0.5	-2.5	6.2	?
CCN(CC)c1c2c(c(C#N)c3nc4ccccc4n13)CCC2	16264*	-3.2	-1.3	26.7	-0.6
